Measured values reported in ChEMBL document CHEMBL1961873, “Compounds: GSK PKIS; Assays: Nanosyn kinase panel” (2012).

Molecular target: Tyrosine-protein kinase Fyn (Homo sapiens) (UniProt P06241)
Conditions: at 0.1 µM

Tyrosine-protein kinase Fyn (Homo sapiens), sequence (P06241 2-537 limits assumed): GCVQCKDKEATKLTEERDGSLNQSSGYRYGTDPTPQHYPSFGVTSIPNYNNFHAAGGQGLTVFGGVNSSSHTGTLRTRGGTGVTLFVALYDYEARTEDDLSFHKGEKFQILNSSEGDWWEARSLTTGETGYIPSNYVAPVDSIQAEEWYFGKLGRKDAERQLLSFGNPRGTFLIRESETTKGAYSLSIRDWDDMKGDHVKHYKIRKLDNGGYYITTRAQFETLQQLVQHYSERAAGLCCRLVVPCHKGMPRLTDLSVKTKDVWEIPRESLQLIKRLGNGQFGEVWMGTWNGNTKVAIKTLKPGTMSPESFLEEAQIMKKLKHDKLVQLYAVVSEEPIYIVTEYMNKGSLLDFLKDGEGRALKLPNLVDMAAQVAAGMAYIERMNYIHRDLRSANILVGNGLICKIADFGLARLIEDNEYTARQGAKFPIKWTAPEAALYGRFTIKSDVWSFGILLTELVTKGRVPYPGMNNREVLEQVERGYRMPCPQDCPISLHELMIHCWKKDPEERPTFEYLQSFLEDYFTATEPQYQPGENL

Structure (SMILES)	inhibition
Cc1ccc2c(-c3ccnc(Nc4cccc(C(F)(F)F)c4)n3)c(-c3ccccc3)nn2n1	15.6%
NS(=O)(=O)c1ccc(N/N=C2\C(=O)Nc3ccc(Cl)cc32)cc1	0.23%
COC(=O)c1cncc(/C=C/c2c(C)cc(O)cc2C)c1	3.73%
COc1cccc(-n2ncc3c(N/N=C/c4ccc(S(C)(=O)=O)cc4)ncnc32)c1	32.4%
CN(C)C(=O)O[C@H]1CN[C@H](C#Cc2cc3ncnc(Nc4ccc(OCc5cccc(F)c5)c(Cl)c4)c3s2)C1	-0.77%
Cc1cc(Cl)cc2c1NC(=O)C2=NNc1ccc(S(N)(=O)=O)cc1	0.94%
Cc1ccc(C(=O)NC2CC2)cc1-c1ccc2[nH]ncc2c1	-0.87%
O=C(Nc1ccc(Oc2ccc3[nH]c(NC(=O)c4ccco4)nc3c2)cc1)Nc1cc(C(F)(F)F)ccc1F	-1.01%
NS(=O)(=O)c1ccc(-c2cc3ccncc3cc2OCc2ccccc2)cc1	1.04%
Cc1cc(O)cc(C)c1/C=C/c1cncc(C(=O)N(C)C)c1	3.23%
CN(c1ccc(NC(=O)Nc2ccc(OC(F)(F)F)cc2)cc1)c1ccnc(Nc2cccc(S(N)(=O)=O)c2)n1	8.93%
Cc1ccc(O)cc1Nc1ccnc2ccc(S(C)(=O)=O)cc12	92.4%
Cc1cc(-c2ccccn2)cc(C)c1/C=C/c1cncc(-c2nn[nH]n2)c1	4.53%
O=C1Nc2ccccc2/C1=C/Nc1ccc2[nH]c(=O)[nH]c2c1	4.36%
ON=C1CCc2cc(-c3nc(C4CCNCC4)[nH]c3-c3ccncc3)ccc21	2.09%
C[C@@H](Oc1cc(-n2cnc3ccc(OCC4CCN(C)CC4)cc32)sc1C(N)=O)c1ccccc1C(F)(F)F	2.33%
Cc1nc(-c2ccccc2)n2nc(NCCCN3CCOCC3)ncc12	1.73%
[O-][S+]1CCN(Cc2ccc(-c3ccc4ncnc(Nc5ccc(OCc6ccccc6)c(Cl)c5)c4c3)o2)CC1	2.58%
Oc1cccc(-c2nc(-c3ccccc3)[nH]c2-c2ccncc2)c1	3.67%
Nc1nccc(-c2c(-c3ccc(F)cc3)ncn2CCCN2CCOCC2)n1	0.86%
Cc1ccc(Nc2ccnc(Nc3cccc(C(N)=O)c3)n2)cc1O	77.2%
